Results as given in PubChem BioAssay (NCI).
About 79,000 compounds went through this panel and 15% of them were active in at least one assay; those are over-represented in the sample as a whole. No stated cut-off is given here; in the data, active means growth inhibition above about 70%; inactive means the rest.

Tests used:
[1] = NCI Yeast Anticancer Drug Screen. Data for the rad50 strain (AID 155);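 further: 0% = growth of vehicle-only cultures of the same strain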; conditions: S. cerevisiae rad50 strain growth inhibition; at 50.0 µM; active compounds read high
Procedure, shortened: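 Vehicle-treated cultures provide the reference for the growth inhibition reported for compound-exposed, repair-deficient yeast.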

[2] = NCI Yeast Anticancer Drug Screen. Data for the mec2-1 strain (AID 157); conditions: S. cerevisiae mec2-1 strain, at 50.0 µM, active compounds read high
Procedure, shortened: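 Growth inhibition is read against vehicle-treated controls after compound exposure of the mec2-1 yeast strain, which is defective in DNA damage repair or cell cycle control.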

[3] = NCI Yeast Anticancer Drug Screen. Data for the sgs1 mgt1 strain (AID 161);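 further: 0% = growth of cultures given vehicle only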; conditions: S. cerevisiae sgs1 mgt1 strain, at 50.0 µM, active compounds read high
Procedure, shortened: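 Growth of a repair-deficient yeast mutant was monitored after compound treatment and expressed as inhibition relative to vehicle-treated cultures.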

[4] = NCI Yeast Anticancer Drug Screen. Data for the cln2 rad14 strain (AID 165);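 further: 0% = growth equal to vehicle treated cultures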; conditions: S. cerevisiae cln2 rad14 strain, at 50.0 µM, active compounds read high
Procedure, shortened: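 Growth inhibition, relative to vehicle-treated controls, is the read-out. The test organism is a yeast strain with defined genetic alterations, cln2 rad14.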

[5] = NCI Yeast Anticancer Drug Screen. Data for the bub3 strain (AID 167); conditions: S. cerevisiae bub3 mutant strain, at 50.0 µM, active compounds read high
Procedure, shortened: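 Mutant yeast screening strain plus compound; vehicle-treated cultures serve as the 0% inhibition reference.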

[6] = NCI Yeast Anticancer Drug Screen. Data for the mlh1 rad18 strain (AID 175); conditions: S. cerevisiae mlh1 rad18 strain growth inhibition; at 50.0 µM; active compounds read high
Procedure, shortened: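 Cells of a genetically altered yeast strain, deficient in DNA damage repair, were treated with compound. Their growth was then compared with that of vehicle-treated cultures to give inhibition.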

Measured: growth inhibition

COC1CCC(/C(C#N)=C/C2CCC(N(C)C)CC2)CC1 (stereo not drawn)
inactive: [1] 12.9% | [2] 16.2% | [3] 20.9% | [4] 10.6% | [5] 9.85% | [6] 18.6%

CC1=C/C(=N\NC(=O)c2ccc[n+](C)c2)CC(C)(C)C1
inactive: [1] 18.7% | [2] 2.2% | [3] 6% | [4] 18.4% | [5] -5.4% | [6] 12.2%

[O-][N+]1(CC[N+]2([O-])CCCCC2)CCCCC1
inactive: [1] -16.8% | [2] -4.9% | [3] 1.7% | [4] -37.3% | [5] -0.65% | [6] 15.8%

COC(=O)N1c2ccccc2[C@@H](O)[C@@H]1OC
inactive: [1] 14.4% | [2] 11.7% | [3] 7.25% | [4] -4.7% | [5] 11.7% | [6] -6.6%

CN(C)CCN(CCN(C)C)CCN(C)C
inactive: [1] 6.85% | [2] -21.5% | [3] 12.3% | [4] 9.45% | [5] 25.1% | [6] 14.6%

NC(=S)NNC(=O)c1ccncc1
inactive: [1] 13.3% | [2] -3.1% | [3] 1.8% | [4] 10.4% | [5] 3.75% | [6] 7.05%

CNc1c(F)cc(C#N)cc1F
inactive: [1] 12.1% | [2] 11.1% | [3] 1.75% | [4] 3.8% | [5] 0.75% | [6] 10.8%

Cc1ccnc(NCc2ccccn2)c1
inactive: [1] 6.7% | [2] 3.85% | [3] 17.4% | [4] -0.15% | [5] 1.3% | [6] -1.5%

CCCCOB(OCCCC)Oc1c(C(C)(C)C)cccc1C(C)(C)C
inactive: [1] 2.7% | [2] -4.6% | [3] -4.7% | [4] 9.8% | [5] -5.65% | [6] 3.75%

NC(=O)c1n[nH]c(C2OC(CO)C(O)C2O)n1 (stereo not drawn)
inactive: [1] -1.5% | [2] -6.8% | [3] 0.9% | [4] -15.7% | [5] 5.75% | [6] -7.5%

COc1ccc(C(=O)N2CCOCC2)cc1
inactive: [1] -8% | [2] -16.6% | [3] -0.9% | [4] 31.9% | [5] -3.05% | [6] -10.6%

CCOC(=O)c1cnc2ccccc2c1N=[N+]=[N-]
inactive: [1] -0.9% | [2] 27.8% | [3] 25.5% | [4] -34% | [5] 40.5% | [6] 29.9%

Clc1ccc(C2N(Cc3ccccc3)CCC3CCCCN32)cc1Cl (stereo not drawn)
inactive: [1] -10.1% | [2] -21.6% | [3] 13.7% | [4] 26.1% | [5] -10.1% | [6] -1.4%

O=[N+]([O-])c1ccc(N/N=C/c2ccccn2)nc1
inactive: [1] 8.1% | [2] -6.1% | [3] 10.1% | [4] -7.7% | [5] 6% | [6] 5.4%

CC(=O)OC1COC(N2C(=O)C(=O)c3ccccc32)C(OC(C)=O)C1OC(C)=O (stereo not drawn)
inactive: [1] 13.1% | [2] 19.4% | [3] -1.5% | [4] -22.4% | [5] 9.05% | [6] 19.1%

CC(C)C(NC(=O)c1cnc2ccccc2n1)C(=O)O (stereo not drawn)
inactive: [1] -8.15% | [2] -5.5% | [3] 0.4% | [4] -51.7% | [5] 6.35% | [6] 7.75%

CCOC(=O)N1CCNCCN(C(=O)OCC)CCNCC1
inactive: [1] -3.95% | [2] 2.3% | [3] -4.3% | [4] 0.7% | [5] -4.5% | [6] 24.1%

CCC(C)(CC(=O)O)CC(=O)O
inactive: [1] -13.9% | [2] 7.45% | [3] -15.7% | [4] 0.85% | [5] 2.7% | [6] 5.3%

CC1=NCCN1CCN
inactive: [1] 20.6% | [2] -17.2% | [3] 23.8% | [4] 12.9% | [5] 13.6% | [6] 23.6%

Cc1ccccc1N1C(=O)C2CC=CCC2C1=O (stereo not drawn)
inactive: [1] -13.3% | [2] 0.25% | [3] 12.2% | [4] -34.8% | [5] -14.4% | [6] -21.6%

N#Cc1c(=O)[nH]c(=O)n2c1[nH]c1ccccc12
inactive: [1] 14.7% | [2] 19.3% | [3] 11.9% | [4] -32.4% | [5] 12.1% | [6] 8.15%

COC(=O)CCNCCSC(=O)c1ccccc1
inactive: [1] 23.5% | [2] -9.1% | [3] -6% | [4] 12.9% | [5] 8.55% | [6] 4.6%

O=C(Cc1ccccc1)N(C(=O)c1ccccc1)c1ccccc1
inactive: [1] 8.9% | [2] 14.5% | [3] 10.8% | [4] 9.1% | [5] 24.1% | [6] 15.7%

COc1ccc(C2CC(=O)N(c3nccc(C)n3)C(=O)C2)cc1
inactive: [1] 13.5% | [2] 14.4% | [3] 15.9% | [4] -19.1% | [5] -16.5% | [6] 14.2%

CCOC(=O)NC(C(N)=O)C(N)=O
inactive: [1] -0.3% | [2] 15.8% | [3] -1.6% | [4] -44% | [5] -13.3% | [6] -2.45%

CCOC(=O)C1CC1OCc1ccccc1 (stereo not drawn)
inactive: [1] -0.2% | [2] 11.7% | [3] 4.9% | [4] -15.9% | [5] 4% | [6] 5.3%

N[C@@H]1c2c(csc2Br)C(=O)[C@@H]1O
inactive: [1] -5.25% | [2] -6.55% | [3] 13.3% | [4] -6.8% | [5] 0.8% | [6] -14.6%

COC(=O)CCC(CCC(=O)OC)([N+](=O)[O-])[N+](=O)[O-]
inactive: [1] 0.4% | [2] -1.95% | [3] 4.5% | [4] -55.6% | [5] 10.7% | [6] 3.3%

O=C1C2CCC(C2)C12CC1(c3ccccc3)C(=O)c3ccccc3N1O2 (stereo not drawn)
inactive: [1] -9% | [2] -31.6% | [3] -25.1% | [4] 8.85% | [5] 0.25% | [6] -27.4%

CCC/C=C(\CC)COC(=O)Nc1ccccc1
inactive: [1] -1.15% | [2] -19.6% | [3] -9.55% | [4] -47.9% | [5] -31.1% | [6] -1.75%

CN(C)CCOC(=O)COc1ccc(Cl)cc1
inactive: [1] -10.2% | [2] 26.6% | [3] 9.9% | [4] 38% | [5] 28.9% | [6] 21.4%

O=C1c2ccccc2-c2cc(Br)c(NC(=O)C3CCCCC3C(=O)O)cc21 (stereo not drawn)
inactive: [1] 0.2% | [2] 3.55% | [3] 20.6% | [4] 25.8% | [5] -1.2% | [6] 3.6%

CN(C)C(=S)/N=c1\ss/c(=N\C(=S)N(C)C)n1C1CCCCC1
inactive: [1] 15% | [2] 9.35% | [3] 13.4% | [4] -23.1% | [5] -18.6% | [6] 22.2%

c1cc[n+]2cc3c(ccc4cc5cccc[n+]5cc43)cc2c1
inactive: [1] 17.4% | [2] 11.1% | [3] 31.4% | [4] 58% | [5] -2.3% | [6] 11.6%

CCOC(=O)c1[nH]cc(C)c1-c1c[nH]c2ccccc12
inactive: [1] 31% | [2] 27.6% | [3] 20.4% | [4] 19.7% | [5] -4.05% | [6] 41.2%

O=CC(O)CO (stereo not drawn)
inactive: [1] 10.4% | [2] 9.5% | [3] 11.9% | [4] 3.95% | [5] 8.65% | [6] -5.2%

CCc1c(CNc2ccc(C(=O)NC(CC(=O)O)C(=O)O)cc2)ccc2nc(N)nc(N)c12 (stereo not drawn)
inactive: [1] 5.5% | [2] -0.5% | [3] 11.9% | [4] 2.85% | [5] -4% | [6] 5.6%

O=C(Nc1cc([N+](=O)[O-])ccc1F)Oc1ccc(OCc2ccccc2)cc1
inactive: [1] 11.9% | [2] -1.5% | [3] 9.9% | [4] -47.2% | [5] -2.55% | [6] 18.2%

O=C(O)/C(=C\c1ccccc1[N+](=O)[O-])c1ccc(Cl)cc1
inactive: [1] -0.2% | [2] -14.1% | [3] -2.3% | [4] -46.8% | [5] -8.95% | [6] -1.8%

CCc1ccc(/C(C#N)=C/c2ccccc2Cl)cc1
inactive: [1] 21.9% | [2] 40.5% | [3] 26.4% | [4] 10.2% | [5] 35.2% | [6] 27.1%

Cc1ccc(OCC(=O)O)cc1C
inactive: [1] -5.75% | [2] -24.2% | [3] -14.7% | [4] 0.25% | [5] -11.8% | [6] -11.2%

O=C(O)CSc1nc2cc(Cl)c(Cl)cc2[nH]1
inactive: [1] -9.75% | [2] -6.75% | [3] 1.35% | [4] -10.4% | [5] 13.1% | [6] -7.55%

C1=CC(=C(c2ccccc2)c2ccccc2)C=C1
inactive: [1] -17.1% | [2] -16.9% | [3] -4.5% | [4] -19.2% | [5] -2.75% | [6] -1.9%
